Source: PubChem BioAssay (NCATS)
Results filed as inconclusive are left out. Active and inactive are the calls of the source. The call rests on the fitted dose curve; in most records, active means well fitted curve in the direction sought with a large enough effect; inconclusive means small, poorly fitted or top-dose-only effect, or another doubt; inactive means no such curve, though single readings can be large; an effect the other way counts as inactive or inconclusive.

How the values were obtained:
[1] = test system: CRL-7250; experiment: Cytotoxic Profiling of Annotated Libraries Using Quantitative High-Throughput Screening (AID 1296008); settings: Five cell lines viability, CellTiter-Glo ATP luminescence, 48-72 h; max response: stronger effect = lower value; further: nearly all actives have a fitted effect of over 60% in size; on max response: on the % scale 0 is the no-effect control and ±100 the full control effect
Summary of the method: (§1)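 Compounds were pin-transferred onto cells and incubated 48 or 72 hr at 37 degree Celsius, 95% humidity. CellTiter-Glo was added, plates sat 10 min at room temperature, then ATP-coupled luminescence was imaged as the viability read-out.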

[2] = test system: HEK293; experiment: as above; settings: Five cell lines viability, CellTiter-Glo ATP luminescence, 48-72 h; max response: stronger effect = lower value
Summary of the method: as §1

[3] = test system: HaCat; experiment: as above; settings: Five cell lines viability, CellTiter-Glo ATP luminescence, 48-72 h; max response: stronger effect = lower value
Summary of the method: as §1

[4] = test system: KB-3-1; experiment: as above; settings: Five cell lines viability, CellTiter-Glo ATP luminescence, 48-72 h; max response: stronger effect = lower value
Summary of the method: as §1

[5] = test system: NIH3T3; experiment: as above; settings: Five cell lines viability, CellTiter-Glo ATP luminescence, 48-72 h; max response: stronger effect = lower value
Summary of the method: as §1

[6] = test system: HACAT; experiment: qHTS assay to identify novel small-molecules to repurpose for Merkel cell carcinoma treatment (AID 1296009); settings: MCC and control cell lines, CellTiter-Glo viability, 72 h; at 44.8 µM (top of the series) unless noted; further: nearly all actives have a fitted effect of over 60% in size
Summary of the method: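 Luminescence from CellTiter-Glo, read 10 min after addition at room temperature, reported viability following a 72 hr, 37 degree celsius treatment with NPC or MIPE compounds in titration; values normalized to plate controls.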

[7] = test system: C33A; experiment: Primary qHTS to identify gynecologic anti-cancer compounds using libraries of approved drugs and bioactive compounds (AID 1345084); settings: Gynecologic cancer cell panel viability, ATPlite luminescence, 48 h; series mostly up to 57.5 µM; further: on the % scale 0 is the no-effect control and ±100 the full control effect; nearly all actives have a fitted effect of over 55% in size
Summary of the method: (§2)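 Cell viability after 48 h drug treatment, ATPlite luminescence readout; five doses.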

[8] = test system: CAOV3; experiment: as above; settings: Gynecologic cancer cell panel viability, ATPlite luminescence, 48 h; series mostly up to 57.5 µM
Summary of the method: as §2

[9] = test system: CASKI; experiment: as above; settings: Gynecologic cancer cell panel viability, ATPlite luminescence, 48 h; series mostly up to 57.5 µM
Summary of the method: as §2

[10] = test system: Es-2; experiment: as above; settings: Gynecologic cancer cell panel viability, ATPlite luminescence, 48 h; series mostly up to 57.5 µM
Summary of the method: as §2

[11] = test system: HeLa; experiment: as above; settings: Gynecologic cancer cell panel viability, ATPlite luminescence, 48 h; series mostly up to 57.5 µM
Summary of the method: as §2

[12] = test system: Hek293T; experiment: as above; settings: Gynecologic cancer cell panel viability, ATPlite luminescence, 48 h, control line for the selectivity index; series mostly up to 57.5 µM
Summary of the method: as §2

[13] = test system: JEG-3; experiment: as above; settings: Gynecologic cancer cell panel viability, ATPlite luminescence, 48 h; series mostly up to 57.5 µM
Summary of the method: as §2

C/C=C(/C)C(=O)O[C@@H]1C[C@@H](OC(=O)/C(C)=C\C)[C@@]2(C)C3C(=O)C=C(C)C2C3C1(C)C
inactive: max response [1] -3.44% | max response [2] -8.78% | outcome [3] | outcome [4] | max response [5] 4.88% | outcome [6] inactive [at 17.4 µM] | Potency [7] | Potency [8] | outcome [9] | Potency [10] | Potency [11] | Potency [12] | Potency [13]

CC(C)c1ccc2c(c1)C(O)CC1C(C)(C(=O)O)CCCC21C (stereo not given)
inactive: max response [1] -4.34% | max response [2] 2.95% | outcome [3] | max response [4] -15.9% | max response [5] -2.12% | outcome [6] | Potency [7] | Potency [8] | outcome [9] | Potency [10] | Potency [11] | Potency [12] | Potency [13]

O=C(O)CC1CCC(c2ccc(-c3ccc(Nc4ccc(C(F)(F)F)nc4)cn3)cc2)CC1 (stereo not given)
inactive: max response [1] 3.84% | max response [2] -8.47% | outcome [3] | max response [4] -6.84% | max response [5] 2.56% | outcome [6] | Potency [7] | Potency [8] | outcome [9] | Potency [10] | Potency [11] | Potency [12] | Potency [13]

COc1ccc(C2COc3cc(O)ccc3C2)c(O)c1OC (stereo not given)
inactive: outcome [1] | max response [2] -9.14% | outcome [3] | max response [4] 1.88% | max response [5] -7.34% | outcome [6] | Potency [7] | Potency [8] | outcome [9] | Potency [10] | Potency [11] | Potency [12] | Potency [13]

COCC1OC(n2cnc3c(=O)[nH]cnc32)C(O)C1O (stereo not given)
inactive: outcome [1] | max response [2] -3.16% | outcome [3] | max response [4] 2.47% | max response [5] -2.27% | outcome [6] | Potency [7] | Potency [8] | outcome [9] | Potency [10] | Potency [11] | Potency [12] | Potency [13]

COC(=O)C1=COC(O[C@@H]2O[C@H](CO)[C@@H](O)[C@H](O)[C@H]2O)[C@@H]2[C@@](C)(O)[C@@H](OC(=O)/C=C/c3ccccc3)C[C@]12O (stereo not given in full)
inactive: max response [1] 1.9% | max response [2] -1.35% | outcome [3] | outcome [4] | max response [5] 4.01% | outcome [6] inactive [at 17.4 µM] | Potency [7] | Potency [8] | outcome [9] | Potency [10] | Potency [11] | Potency [12] | Potency [13]

C[C@@H]1O[C@@H](O[C@H]2[C@H](O)[C@@H](O[C@@H]3O[C@H](CO)[C@H](O)[C@H](O)[C@H]3O)[C@H](O[C@H]3CC[C@@]4(C)C(CC[C@]5(C)C4CC=C4[C@@H]6CC(C)(C)CC[C@]6(C(=O)O[C@@H]6O[C@H](CO)[C@@H](O)[C@H](O)[C@H]6O)CC[C@]45C)C3(C)C)O[C@@H]2C(=O)O)[C@H](O)[C@H](O)[C@H]1O (stereo not given in full)
inactive: max response [1] -0.719% | max response [2] 0.183% | outcome [3] | max response [4] 9.11% | max response [5] -6.48% | outcome [6] inactive [at 9.27 µM] | activity change, negative = cytotoxicity [7] 1.15% [at 11.6 µM] | activity change, negative = cytotoxicity [8] -1.94% [at 11.6 µM] | activity change, negative = cytotoxicity [9] -5.82% [at 11.6 µM] | activity change, negative = cytotoxicity [10] 2.19% [at 11.6 µM] | activity change, negative = cytotoxicity [11] 1.11% [at 11.6 µM] | activity change, negative = cytotoxicity [12] -2.99% [at 11.6 µM] | activity change, negative = cytotoxicity [13] -3.24% [at 11.6 µM]

C=C1CCC(OC(C)=O)C2(C)CC3OC(=O)C(C)=C3CC12 (stereo not given)
inactive: max response [1] -0.951% | max response [2] -10.1% | outcome [3] | max response [4] 3.31% | max response [5] -1.87% | outcome [6] | Potency [7] | Potency [8] | outcome [9] | Potency [10] | Potency [11] | Potency [12] | Potency [13]

O=C(OC1C=C(CO)C2C(OC3OC(CO)C(O)C(O)C3O)OC=CC12O)c1ccc(O)cc1 (stereo not given)
inactive: max response [1] 4.89% | max response [2] -1.34% | outcome [3] | max response [4] 1.12% | max response [5] -4.5% | outcome [6] inactive [at 17.4 µM] | Potency [7] | Potency [8] | outcome [9] | Potency [10] | Potency [11] | Potency [12] | Potency [13]

C=CCC/C=C/C#CCCCCCCCC[C@H]1C(=O)O[C@H](C)[C@@H]1O
inactive: max response [1] 0.985% | max response [2] -11.8% | outcome [3] | max response [4] -1.24% | max response [5] 0.0642% | outcome [6] | Potency [7] | Potency [8] | outcome [9] | Potency [10] | Potency [11] | Potency [12] | Potency [13]
